Results taken from PubChem BioAssay AID652245 (The Scripps Research Institute Molecular Screening Center, 2013).
The whole screen tested about 1,600 compounds, of which about 920 (58%) were called active. The set was probably picked from earlier hits. The list is a sample of the results. Values without a mark were called inactive.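 Rule for the calls: active = inhibition above the primary screen's cutoff, the mean inhibition of all screened compounds plus 3 SD (cut at about 13% in these data); inactive = the rest.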

What follows are compounds tested against Galanin receptor type 3 (Homo sapiens) (UniProt O60755) (assay: GalR3 antagonist hit confirmation, cell-based, fluorescence, triplicate (AID 652245;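 note: 0% = forskolin plus galanin and 100% = forskolin alone with DMSO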)). Details: HEK293 GalR3 CNG cAMP biosensor, membrane potential fluorescence; at 3 µM; hits give high values; challenged with forskolin and galanin at EC90; galR3 fused to GalR1 carboxy tail.
Galanin receptor type 3 (Homo sapiens), sequence (O60755 1-299 limits assumed): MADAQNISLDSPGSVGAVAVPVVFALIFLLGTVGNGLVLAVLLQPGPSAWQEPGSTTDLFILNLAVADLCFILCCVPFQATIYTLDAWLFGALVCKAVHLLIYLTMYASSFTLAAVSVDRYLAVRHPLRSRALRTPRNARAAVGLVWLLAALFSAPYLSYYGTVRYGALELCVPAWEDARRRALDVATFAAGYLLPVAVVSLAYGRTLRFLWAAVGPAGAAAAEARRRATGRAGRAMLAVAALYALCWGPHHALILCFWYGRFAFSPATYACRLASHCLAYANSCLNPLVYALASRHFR
`C#Cc1ccc(NC(=O)C2(C)CCN2C(=O)Cc2ccc(-c3ccccc3)cc2)cc1` (configuration not stated) was tested, and the inhibition was 90.1% (active). Compound `CCOC(=O)c1c(NC(=O)CSc2nccc(=O)[nH]2)sc(C)c1C` has an inhibition of -4.89%. Compound `CCn1c(-c2cc(OC)ccc2OC)csc1=Nc1c(C)n(C)n(-c2ccccc2)c1=O` has an inhibition of 2.25%. With `O=C(Nc1ccccc1Cl)/C(Cl)=C(\Cl)S(=O)c1ccccc1` (configuration not stated) the inhibition was 21.5% (active). `O=C(CC1C(=O)NCCN1CC(c1ccccc1)c1ccccc1)NCCc1cn[nH]c1` (configuration not stated) gave an inhibition of -1.25%. For `CNC(=O)NC(=O)CSc1nnc(-c2ccc(F)cc2)n1CC1CCCO1` (configuration not stated), the inhibition was 22% (active). For `Cn1c(N)c(C(=O)COC(=O)c2cnc(Cl)c(Cl)c2)c(=O)n(C)c1=O`, the inhibition was 15.8% (active). Work on `Cc1ccc(F)cc1NC(=O)Cc1nn(C)c(=O)c2ccccc12` yielded an inhibition of 5.03%. With `COc1ccc(OC)c(NC(=O)CSc2nc(N)c(-c3ccccc3)c(=O)[nH]2)c1` the inhibition was 38% (active). With `Cc1c(Cl)cccc1NC(=O)CSc1ccc(-c2cccnc2)nn1` the inhibition was -1.99%. Work on `COc1ccc(-c2csc(-c3cccs3)n2)cc1OC` yielded an inhibition of -4.97%. `CCNC(=S)Nc1ccc(OC(F)(F)F)cc1` was tested, and the inhibition was 18.3% (active). `Cn1c(CN2CCOCC2)nc2cc(NC(=O)c3ccc(Cl)cc3)ccc21` was tested, and the inhibition was 85.6% (active). For `CC(C)(CNC(=O)c1ccc(Cl)c(S(=O)(=O)N2CCc3ccccc3C2)c1)N1CCOCC1`, the inhibition was 111% (active). In the case of `Nc1ncnc2c1ncn2C1OC(CO)CC1O` (configuration not stated), the inhibition is reported as 49.1% (active). For `O=C(NC(Nc1nc2ccc([N+](=O)[O-])cc2s1)(C(F)(F)F)C(F)(F)F)c1ccccc1`, the inhibition was 43% (active). With `COc1ccc(C2CC(=O)Nc3sc(=N)c4c(N)c(C#N)c(N)nc4c32)cc1OC` (configuration not stated) the inhibition was 69.2% (active). `NC(=O)c1ccc(NC(=O)COC(=O)C(Cc2ccccc2)NC(=O)c2ccccc2)cc1` (configuration not stated) was tested, and the inhibition was 22.3% (active). `Nc1nc(NCC(=O)O)nc(N2CCCCCC2)c1[N+](=O)[O-]` showed an inhibition of 8.6%. With `COc1ccc(CCNc2nc3ccc(C)cc3n3cnnc23)cc1OC` the inhibition was 12.1%. With `COc1ccc(C(=O)COC(=O)COc2ccc(C)c(C)c2)cc1` the inhibition was -0.4%. With `CCN(CC(=O)NCc1ccc(Cl)cc1)C(=O)CSc1ccccc1` the inhibition was 56.2% (active). In the case of `O=C(Nc1ccc(CSc2ccccc2)cc1)c1ccc(CN2CCOCC2)cc1`, the inhibition is reported as 113% (active). With `CCN1/C(=C\c2ccc3ccccc3[n+]2CC)Sc2cc(C)ccc21` the inhibition was 55.5% (active). Work on `COc1cc(C(=O)Nn2c(O)c(C3=c4ccccc4=NC3=O)sc2=S)ccc1O` yielded an inhibition of 5.9%. For `CSc1nc(N)c(C#N)c(-c2ccccc2Cl)c1C#N`, the inhibition was 84.8% (active). With `Cn1nccc1C(=O)NC1CCCc2c1cnn2-c1ccc(F)cc1F` (configuration not stated) the inhibition was 114% (active). For `CCc1ccc(-c2nc(SCC(=O)NC3CCCC3)n[nH]2)cc1`, the inhibition was 3.25%. With `CCOc1cc(C(=O)N2CCc3cc(OC)c(OC)cc3C2)ccc1OC(F)F` the inhibition was 6.34%. With `C[C@@]12C(=O)N(c3cccc(Br)c3)C(=O)N1[C@H](c1ccc(Cl)cc1)[C@@H]1C(=O)N(C3CCCCC3)C(=O)[C@@H]12` the inhibition was -8.96%. In the case of `COCCNC(=O)/C(C#N)=C/c1cccc(OCc2ccccc2)c1`, the inhibition is reported as -3.13%. With `CSc1nc(N(C)NC(=O)c2cccc(C)c2)c2ccccc2n1` the inhibition was 6%. `CC(C)[C@@H](C(=O)OCC(=O)c1ccc2c(c1)NC(=O)CO2)N1C(=O)c2ccccc2C1=O` showed an inhibition of 8.91%. With `C=CCC1(CC=C)CCCN1C(=O)c1cc(COc2ccc(-n3cncn3)cc2)on1` the inhibition was 104% (active). With `Cn1cnc([N+](=O)[O-])c1Nc1ccccc1O` the inhibition was 10.2%. In the case of `CC(=O)OC(C)C[N+](C)(C)C` (configuration not stated), the inhibition is reported as 78% (active). With `COc1cc(NC(=O)c2cc([N+](=O)[O-])ccc2Br)ccc1NC(=O)c1ccco1` the inhibition was 27.5% (active). `Cc1ccc(S(=O)(=O)N2CCN(C(=O)COC(=O)c3c(C)cc(C)cc3C)CC2)c(C)c1` was tested, and the inhibition was 3.27%. In the case of `CCOc1ccc(Br)cc1CSC(=N)N`, the inhibition is reported as 56.7% (active). `CCCn1nc(C(=O)NNC(=O)CSCC(=O)Nc2cc(C)on2)c2ccccc2c1=O` gave an inhibition of 3.6%. For `CC(=O)N1CCCc2cc(S(=O)(=O)N3CCCC(C(=O)N4CCN(c5cccc(Cl)c5)CC4)C3)ccc21` (configuration not stated), the inhibition was 92.5% (active). `Cc1nc2ccccc2cc1OCc1ccc(F)cc1` was tested, and the inhibition was 83.8% (active). `COc1ccc(NS(=O)(=O)c2ccc(NC(=O)c3ccc(N(C)S(C)(=O)=O)cc3)cc2)cc1` was tested, and the inhibition was 106% (active). For `COC(=O)c1ccc(/C=N/N2C(C)CCCC2C)cc1` (configuration not stated), the inhibition was 14.9% (active). With `Nc1nonc1-n1nnc(C(=O)N/N=C/c2cc(Br)ccc2O)c1CSC1=NCCS1` the inhibition was 63.2% (active). In the case of `COc1ccc(N(C(=O)CNC(=O)c2ccco2)C(C(=O)NCC2CCCO2)c2ccccc2)cc1Cl` (configuration not stated), the inhibition is reported as 0.26%. `COc1ccc(-c2[nH]nc3c2C(c2ccncc2)C(C#N)=C(N)O3)cc1` (configuration not stated) was tested, and the inhibition was 7.93%. `CSc1nccc(NC(=O)c2ccc(C(C)(C)C)cc2)n1` was tested, and the inhibition was 104% (active). With `CCOC(=O)c1cc2n(c1C)-c1ccccc1C2=O` the inhibition was 3.19%. `CN(Cc1cccnc1)C(=O)c1cc(COc2ccc3ncccc3c2)on1` was tested, and the inhibition was 103% (active). `O=C(CC(O)(C(F)(F)F)C(F)(F)F)Nc1ccc(Cl)c(Cl)c1` was tested, and the inhibition was 81.5% (active). In the case of `COc1ccc(C2Nc3ccccc3C(=O)N2c2ccc(Cl)cc2)cc1Cn1cc([N+](=O)[O-])cn1` (configuration not stated), the inhibition is reported as 36.9% (active). In the case of `COCCN1Cc2cccc(C(=O)Nc3ccccc3OC)c2C1=O`, the inhibition is reported as 32.4% (active). With `CCCOc1ccc(Cc2c(Cl)nc(SC)nc2NC)cc1` the inhibition was 94.2% (active). In the case of `CC(CCc1ccccc1)NCC(O)c1cccc([N+](=O)[O-])c1` (configuration not stated), the inhibition is reported as 22.3% (active). For `O=C(/C=C/c1c(F)cccc1Cl)Nc1nn[nH]n1`, the inhibition was 5.44%. For `CC(=O)c1c(C)[nH]c(C(=O)COC(=O)c2cccc(S(=O)(=O)N(C)c3ccccc3)c2)c1C`, the inhibition was 82.3% (active). `COC(=O)c1cccc([N+](=O)[O-])c1CS(=O)(=O)c1ccc(C)cc1` was tested, and the inhibition was 4.93%. With `COc1cc(Cl)c(C)cc1NC(=O)[C@@H]1CCCN1C(=O)c1cccs1` the inhibition was 17.8% (active). For `COc1cc2c(cc1OC)C(c1cccc([N+](=O)[O-])c1)=NCC2`, the inhibition was 17.9% (active). For `Cc1c(C=O)c2ccccc2n1CC(=O)O`, the inhibition was -2.92%. For `CCOc1ccc(C(C)=O)cc1COC(=O)c1cnc(Cl)c(Cl)c1`, the inhibition was 15.3% (active). In the case of `c1coc(CNc2ncnc3ccccc23)c1`, the inhibition is reported as 28.1% (active). `CCCCNC(=O)c1ccccc1NC(=O)C1=C(C)OCCS1` gave an inhibition of 1.8%. In the case of `c1ccc(Cc2ccc(OCCn3ccnc3)cc2)cc1`, the inhibition is reported as 35.9% (active). For `CC1(C)CC(N2CCN(C(c3ccccc3)c3ccccc3)CC2)=CC(=[N+]2CCCCC2)C1`, the inhibition was 45% (active). `OC[C@@H]1CN(Cc2ccc(-c3ccccc3)cc2)C[C@H](n2cnc3c(NC4CCCC4)ncnc32)O1` was tested, and the inhibition was 92.5% (active).
